From PubChem BioAssay
The full list was thinned out, with hits kept by preference.
Sm TGR inh = inhibitors of Schistosoma mansoni thioredoxin glutathione reductase | Potency, µM (doses to about 114 µM), inactives show at the top dose activity change, negative = inhibition, hits mostly inhibitors | purified TGR, DTNB reduction, TNB absorbance 405 nm | Q962Y6 | actives 3% (n = 360,000); further: potency means the concentration at half of the fitted maximal effect; on the % scale 0 is the no-effect control and ±100 the full control effect; nearly all actives have a fitted effect of over 60% in size
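TGR 20 nM + NADPH 100 uM (dispensed conc.), cpd preinc 15 min RT; start with NADPH (500 uM addition) then DTNB (15 mM addition). Kinetic TNB absorbance, 405 nm filter. Four-parameter Hill fit across titration.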
CHX counter = affects cycloheximide protein synthesis inhibition readout, counter-screen. AID 2314. max response, %. actives 12% (n = 300,000). cell reporter, cycloheximide protein synthesis inhibition counterscreen; in the data active means max response mostly above about 13%, no sharp cut-off; inactive means mostly below about 14%; further: read at 38.3 µM for the half of the compounds with a filed dose; 0% is about no effect
Shiga inhibitor = blocks Shiga toxin action in Vero cells; Vero cells, Shiga toxin protein synthesis inhibition reporter; inhibition, % at 38.7 µM; actives 9.2% (n = 290,000); AID 2315; in the data active means inhibition mostly above about 28%, no sharp cut-off; inactive means mostly below about 43%; further: 0% is about no effect
FBPA Giardia inh = inhibitors of Giardia lamblia fructose-1,6-bisphosphate aldolase. A8B2U2. purified Giardia FBPA. Potency, µM (series often up to 59.6 µM), for inactives: top-dose activity, negative = inhibition, most hits filed as inhibitors. actives 0.71% (n = 290,000); further: potency means the concentration at half of the fitted maximal effect; on the % scale 0 is the no-effect control and ±100 the full control effect; nearly all actives have a fitted effect of over 55% in size
Target sequence (A8B2U2 whole entry, looked up): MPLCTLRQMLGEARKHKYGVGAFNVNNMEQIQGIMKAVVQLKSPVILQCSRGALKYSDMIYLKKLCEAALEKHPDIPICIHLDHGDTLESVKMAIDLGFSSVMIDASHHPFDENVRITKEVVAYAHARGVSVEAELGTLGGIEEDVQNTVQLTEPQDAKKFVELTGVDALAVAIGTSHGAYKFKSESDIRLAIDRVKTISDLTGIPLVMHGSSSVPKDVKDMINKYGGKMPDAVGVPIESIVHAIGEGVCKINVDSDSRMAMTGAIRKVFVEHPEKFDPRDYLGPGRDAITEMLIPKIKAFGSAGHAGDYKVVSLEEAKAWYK
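Giardia FBPA (40 nM reagent) was preincubated 10 min at RT with compound (up to 57.5 uM final), then substrate plus GAPDH/TPI/NAD/arsenate coupling system with diaphorase/resazurin was added; resorufin fluorescence (525/598 nm) was read after 20 min.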
LmPK inh = blocks Leishmania mexicana pyruvate kinase activity | Q27686 | purified LmPK, Kinase-Glo ATP luminescence, 1 h | Potency, µM (doses to about 57.5 µM), for the others: at the highest dose activity change, negative = inhibition, usual class: inhibitors | actives 0.37% (n = 290,000) | AID 1721; further: potency means the concentration at half of the fitted maximal effect; on the % scale 0 is the no-effect control and ±100 the full control effect
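Kinase-Glo luminescence read after 1 h RT reaction of 0.1 nM LmPK with 0.5 mM PEP and 0.1 mM ADP. Activity scaled between uninhibited and enzyme-free controls.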
Tb PYK inh = inhibitors of Trypanosoma brucei pyruvate kinase. actives 0.12% (n = 410,000). AID 624173. Q57TT1. Potency, µM (highest dose often 76.8 µM), for the others: at the highest dose activity, negative = inhibition, most hits filed as inhibitors. TbPYK enzyme, Kinase-Glo Plus ATP luminescence, 45 min; further: potency means the concentration at half of the fitted maximal effect; on the % scale 0 is the no-effect control and ±100 the full control effect; nearly all actives have a fitted effect of over 50% in size
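T. brucei PYK with substrate was exposed to pin-transferred compounds across a concentration series, then started with 130 uM ADP (final). After 45 min at room temperature, Kinase-Glo Plus luminescence was read, normalized and curve-fitted.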
* = called active by the depositor; ? = inconclusive; . = not tested or not shown; [ ] = dose if it differs, or a comment. Unless noted, the call rests on the fitted dose curve; in most records, active means well fitted curve in the direction sought with a large enough effect; inconclusive means small, poorly fitted or top-dose-only effect, or another doubt; inactive means no such curve, though single readings can be large; an effect the other way counts as inactive or inconclusive.

SMILES	Sm TGR inh	CHX counter	Shiga inhibitor	FBPA Giardia inh	LmPK inh	Tb PYK inh
COC(=O)c1ccc(-c2noc(CN(Cc3ccncc3)CC3CCCO3)n2)cc1 (configuration not stated)	2.9%	-3.6	-10.9	1.6%	5.8%	4.6%
COc1ccc(CNC(=O)Nc2nc(C(N)Cc3ccc(Cl)cc3)cs2)cc1 (configuration not stated)	.	.	.	.	.	0.2%
Cc1cc(O)ccc1N/C=C/c1onc(C)c1[N+](=O)[O-]	-16.3%	38.7*	64.4*	0.1%	-5.9%	-9.2%
Oc1cccc(/C=N/Nc2cccc3cccnc23)c1	9.1%	44.3*	123.3*	-13.6%	?	-3.9%
CSc1ccccc1OCc1cc(C(=O)NC(C)Cn2cncn2)no1 (configuration not stated)	-26.7%	13.4*	18.2	-12.8%	-3.1%	0.9%
O=c1c(Cl)c(Cl)cnn1Cc1nnc(-c2ccc(Cl)cc2)o1	4.47µM*	50.3*	63.4	-0.3%	0.9%[11.5 µM]	-1.3%
CSCC[C@H](NC(=O)[C@H](Cc1ccccc1)NC(=O)[C@H](Cc1cnc[nH]1)NC(=O)CNC(=O)[C@@H](NC(=O)[C@H](C)NC(=O)[C@H](Cc1c[nH]c2ccccc12)NC(=O)[C@H](CCC(N)=O)NC(=O)[C@@H]1CCCN1C(=O)[C@@H](NC(=O)[C@@H]1CCC(=O)N1)C(C)C)C(C)C)C(N)=O	.	-6.9	-4.7	-1.1%	.	.
CCOc1ccc(N=C(/C(C(=O)C(=O)N2CCOCC2)=C(/O)c2ccccc2)c2ccccc2)cc1	?	46.9*	61.7*	-24.7%	1.2%	-0.4%
O=C(NCc1ccccn1)C1CCCN(S(=O)(=O)c2cc(Cl)ccc2Cl)C1 (configuration not stated)	.	.	.	.	.	-12.0%
Fc1cc(F)c2nc(N3CCCCC3)sc2c1	12.0%	77.5*	115.4*	5.9%	?	0.0%
COc1ccc(CNC(=O)Cc2csc3nc(-c4ccc(F)cc4)cn23)cc1	2.7%	.	.	.	.	1.5%
CCC1CCCCN1C(=O)COc1ccc(S(=O)(=O)N2CCOCC2)cc1Cl (configuration not stated)	-4.9%	.	.	.	.	-5.6%
Clc1ccc(CCNC(c2nnc(-c3ccccc3)o2)c2ccccc2Cl)cc1 (configuration not stated)	15.0%	.	.	.	.	0.2%
CCCNC(=O)CS(=O)(=O)c1ccccc1	-21.9%	10.4*	16.4	-6.8%	-0.2%	-3.1%
O=C(c1ccc(Cl)cc1)N(Cc1ccco1)Cc1ccco1	-2.4%	.	.	.	.	4.1%
O=C(Nc1ccccc1F)c1ccc(-c2ccccc2)s1	-7.9%	.	.	.	.	-8.4%
CS(=O)(=O)c1ncc(Cl)c(C(=O)N(Cc2ccc(Cl)cc2)Cc2ccco2)n1	1.78µM*	.	.	.	.	-9.6%
Cc1cc(S(=O)(=O)N2CCCC(N(C)CCc3ccccn3)C2)c(C)cc1Cl (configuration not stated)	44.7µM*	-2.5	-12.4	.	5.8%	-10.5%
COc1ccc([N+](=O)[O-])c(OC)c1C(=O)NC(=O)Nc1nc(C)cc(C)n1	-0.3%	0.5	-9.6	-23.6%	3.9%	-2.7%
COc1ccc(C2C=C(c3ccccc3)Nc3nc(NC(=O)c4ccc(C)cc4)nn32)cc1 (configuration not stated)	-6.0%	.	.	.	.	-14.1%
COC(=O)c1cccc(CSC(=S)N2CCCC2)c1	8.3%	30.1*	36.2	2.7%	0.2%	-0.9%
O=C(NC(=S)Nc1ccc(CN2CCOCC2)cc1)c1ccc2c(c1)OCCO2	?	30.9*	87.8*	-24.9%	2.6%	-2.0%
Cc1ccc(CN2C(=O)C(O)(c3c[nH]c4ccccc34)c3cc(Cl)ccc32)cc1 (configuration not stated)	9.7%	.	.	.	.	7.0%
CCOc1ccc(N2CC(C(=O)NCC(=O)Nc3ccc(F)c(F)c3F)CC2=O)cc1 (configuration not stated)	31.6µM*	.	.	.	.	5.7%
COCCNC(=O)C(=O)N/N=C/c1cccs1	-1.7%	7.2	23.2	2.8%	-2.2%	0.8%
SMILES	Sm TGR inh	CHX counter	Shiga inhibitor	FBPA Giardia inh	LmPK inh	Tb PYK inh
CC(C)(C)c1ccc(-c2nnc(-c3ccccc3NC(=O)c3cccc(C(F)(F)F)c3)o2)cc1	10.7%	.	.	.	.	1.2%
CCCCCC(=O)N/N=C(\C)c1ccc(NC(=O)c2ccco2)cc1	11.3%	29.8*	80.9*	4.4%	-0.6%	0.0%
CNC1=CN(O)C(c2ccccc2)=c2cc(Cl)ccc2=N1	.	-0.4	4.0	9.3%	.	-3.8%
S=c1[nH]c(-c2ccccc2)cn1/N=C/c1cccc2ccccc12	-15.2%	16.5	32.7	-0.8%	-4.9%	-19.9%
Cc1ccc(C(=O)Nc2ccc(N3CCOCC3)nc2)cc1	-20.6%	20.1*	75.4*	0.2%	0.0%	-3.1%
CC(=O)c1sc(NC(=O)COc2ccc(Cl)cc2C)nc1C	25.7%	27.8*	44.2	5.7%	-2.8%	1.1%
CCCOc1ccc(-c2nc(SCC(=O)c3ccc(Cl)cc3)n[nH]2)cc1	3.7%	.	.	.	.	-6.1%
COc1ccc(N2C(=O)C3CC(C)=C(C)CC3C2=O)c(OC)c1 (configuration not stated)	2.8%	-3.4	-8.9	5.6%	-2.6%	-1.1%
